This is an account of results in PubChem BioAssay AID2283304 (EPA ToxCast).

Inconclusive results are not listed. Activity calls are given as the source filed them. The calls were made as follows: active = hit-call score of the fitted dose curve at least 0.9, where 1 is the maximum; inconclusive = response in the unintended direction; inactive = score below 0.9.

Chain of rat Galanin Receptor, Galr1 (gene 50577) (Q62805 whole entry, looked up): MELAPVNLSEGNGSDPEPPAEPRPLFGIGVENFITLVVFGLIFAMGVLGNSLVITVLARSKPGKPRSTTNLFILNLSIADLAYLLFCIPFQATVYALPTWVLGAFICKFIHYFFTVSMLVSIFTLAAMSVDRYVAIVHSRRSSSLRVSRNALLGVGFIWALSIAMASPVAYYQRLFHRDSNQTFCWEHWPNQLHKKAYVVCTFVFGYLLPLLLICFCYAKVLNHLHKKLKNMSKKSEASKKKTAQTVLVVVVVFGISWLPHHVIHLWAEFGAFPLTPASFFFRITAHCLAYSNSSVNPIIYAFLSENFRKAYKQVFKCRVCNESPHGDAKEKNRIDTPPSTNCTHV

In this assay the target is rat Galanin Receptor, Galr1 (gene 50577) (UniProt Q62805). In words: NVS_GPCR_rGalanin: NovaScreen (NVS) G Protein-Coupled Receptor Assay for rat Galanin Receptor. How it is done:
NVS_GPCR_rGalanin is a biochemical, single-readout assay that uses extracted gene-proteins from Rat brain membranes in a tissue-based cell-free assay. Measurements were taken 2 hours after chemical dosing in a 96-well plate.NVS_GPCR_rGalanin is one of one assay component(s) measured or calculated from the NVS_GPCR_rGalanin assay. It is designed to make measurements of radioligand binding, a form of binding reporter, as detected with scintillation counting signals by Filter-based radiodetection technology.Data from the assay component NVS_GPCR_rGalanin was analyzed into 1 assay endpoint. This assay endpoint, NVS_GPCR_rGalanin, was analyzed in the positive analysis fitting direction relative to DMSO as the negative control and baseline of activity. Using a type of binding reporter, loss-of-signal activity can be used to understand changes in the binding as they relate to the gene Galr1. Furthermore, this assay endpoint can be referred to as a primary readout, because the performed assay has only produced 1 assay endpoint. To generalize the intended target to other relatable targets, this assay endpoint is annotated to the gpcr intended target family, where the subfamily is rhodopsin-like receptor.
Binding assays used specific radioligands (tritiated, iodinated) with non-radioactive competitive displacement ligands in agonist or antagonist protocols (as indicated) and various reference compounds and inhibitors to titrate specific binding to receptors and transporters. Most enzyme assays (CYPs, kinases, phosphatases, proteases, HDACs) used recombinant protein and specific substrates (fluorescence mostly, some colorimetric and radioactive) and inhibitors, followed by a biochemical separation of substrate and product. All assays for the biochemical HTS were initially run in duplicate at a single concentration (10 uM for CYP450 assays and 25 uM for all others). Assay-chemical combinations meeting a pre-defined threshold (e.g., 30% inhibition and other criteria defined below) were then run in singleton concentration-response format with maximum concentration of 20 uM for CYPs and 50 uM for all others. Each assay was run with positive and negative controls, and concurrent controls on every plate. The follow-up (secondary) screen tested active chemical-pairs in concentration series, as well as a few additional assays not tested in the primary screen, some selected negative inactives, and several cases re-run in the concentration series for confirmatory purposes.
With `CCN1CCC2(CC1)COc1cc3c(cc12)N(C(=O)c1ccc(-c2ccc(-c4nnc(C)o4)cc2C)cc1)CC3`, the result was inactive.

`COS(C)(=O)=O`: the call was inactive.

On to `CCCCCCCCCCC`, for which the outcome was inactive.

For `c1ccc2c(c1)-c1cccc3c1c-2cc1ccccc13`, the compound was called inactive.

Turning to `Cc1cc(O)ccc1Cl`, the result was inactive.

A word on the AC50: it is the concentration giving half of the maximal activity seen. On to `CCC[CH2][Sn]([Cl])([CH2]CCC)[CH2]CCC`, for which the AC50 was 3.99 µM (active).

Regarding `CC(C)NCC(O)c1ccc(O)c(O)c1` (stereo unspecified), the compound was classed as inactive.

With `O=c1ccc2ccccc2o1`, the compound was called inactive.

For `Cc1cccc(C)c1O`, the call was inactive.

On to `CC(C)=CCCC(C)=CC=O`, for which the compound was called inactive.

With `CCCCCCCCCCO`, the compound was called inactive.

Take `CCCCc1ccc2c(n1)[C@@H](c1ccc(OC)cc1C[C@H](C)C(=O)O)[C@H](C(=O)O)[C@H]2c1ccc2c(c1)OCO2`: the result was inactive.

As for `C=CCC1=C(C)C(OC(=O)C2C(C=C(C)C)C2(C)C)CC1=O` (stereo unspecified), the compound was called inactive.

`CN(C)C(=O)Cl`: the result was inactive.

`O=C(O)C1C(C(=O)O)C2(Cl)C(Cl)=C(Cl)C1(Cl)C2(Cl)Cl` (stereo unspecified): the outcome was inactive.

For `CC(C)(c1ccccc1)c1ccc(O)c(C(C)(C)c2ccccc2)c1`, the result was inactive.
